Screening results deposited in PubChem BioAssay by National Center for Advancing Translational Sciences (NCATS).
GLP1R cytotox = cytotoxicity counter-screen for GLP-1 receptor inverse agonists | Potency, µM (series often up to 38.3 µM), for inactives: top-dose activity change, negative = inhibition, usual class: inhibitors | AID 624418 | HEK293 cAMP-luciferase reporter cells, luminescence, 24 h | 410,000 tested, 0.13% active;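 also: loss of luciferase light is scored as toxicity; % is scaled to controls: 0 for no effect and ±100 for the full control effect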
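Luminescence readout: signal drop marks cytotoxicity. Plated cells grew 12 h at 37 °C, 5% CO2, received 23 nL compound for 24 h, then got luciferase reagent, read after 12 min at RT.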
GLP1R ag = agonists of human GLP-1 receptor | Potency, µM (titrated, usually from 45.6 µM), without a hit: at the top dose activation, usual class: activators | HEK293 GLP-1R CRE-luciferase, luminescence, 4-6 h; cells express a hypersensitive GLP-1R form | P43220 | 380,000 tested, 0.007% active; also: % of control where 0% means no effect
Tb PFK inh = blocks T. brucei phosphofructokinase. T. brucei PFK, ADP-Glo luminescence. Potency, µM (top dose mostly 57.5 µM), without a hit: top-dose activity, negative = inhibition, hits mostly inhibitors. 330,000 tested, 0.17% active. AID 485367;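 also: 0% = uninhibited 1x PFK enzyme wells and -100% = no-enzyme wells; nearly all actives have a fitted effect of over 60% in size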
Target sequence (O15648 whole entry, looked up): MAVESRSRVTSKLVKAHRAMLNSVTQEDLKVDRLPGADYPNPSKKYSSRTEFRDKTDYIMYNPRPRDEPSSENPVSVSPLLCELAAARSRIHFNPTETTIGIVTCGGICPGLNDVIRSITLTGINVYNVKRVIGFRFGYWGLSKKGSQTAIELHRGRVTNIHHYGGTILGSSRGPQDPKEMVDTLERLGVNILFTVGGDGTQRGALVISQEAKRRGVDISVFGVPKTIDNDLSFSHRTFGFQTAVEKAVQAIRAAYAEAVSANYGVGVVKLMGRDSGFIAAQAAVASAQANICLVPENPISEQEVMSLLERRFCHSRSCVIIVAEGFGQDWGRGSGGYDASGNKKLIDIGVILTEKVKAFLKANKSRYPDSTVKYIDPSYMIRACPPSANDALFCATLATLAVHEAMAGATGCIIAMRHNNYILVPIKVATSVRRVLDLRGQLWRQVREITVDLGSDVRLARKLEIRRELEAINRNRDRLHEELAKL
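PFK 1.25 nM, F6P 0.5 mM, ATP 0.1 mM, 0.1 M TEA pH 8.0, 5 mM MgCl2, 0.01% Tween20, 0.1% BSA; 45 min RT. ADP-Glo readout. qHTS titration up to 57 uM; curves fitted, compounds curve-classed.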
Pin1 inhibitor = inhibitors of human Pin1; Pin1 FP peptide displacement, HiFluor488, 10 min; AID 504891; 390,000 tested, 0.009% active; Q13526; Potency, µM (series often up to 115 µM), for the others: at the highest dose activity, negative = inhibition, actives largely listed as inhibitors; active = well fitted inhibition curve with a large enough effect in the polarisation, with a control signal flat, not every such curve was filed as active; inconclusive = small, poorly fitted or top-dose-only effect, or effect the other way, or a change in a side signal; inactive = no such curve, though single readings can be large or run the other way; the % refers to the polarisation; also: % is scaled to controls: 0 for no effect and ±100 for the full control effect
Target sequence (Q13526 whole entry, looked up): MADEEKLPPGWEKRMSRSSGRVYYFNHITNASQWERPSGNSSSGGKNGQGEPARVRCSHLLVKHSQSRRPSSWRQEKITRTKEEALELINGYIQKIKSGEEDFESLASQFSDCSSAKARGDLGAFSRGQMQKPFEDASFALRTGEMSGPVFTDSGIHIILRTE
PGK inhibitor = blocks T. brucei phosphoglycerate kinase. P07378. PGK/GAPDH coupled, Kinase-Glo luminescence, 60 min. Potency, µM (top dose mostly 57.5 µM), inactives show top-dose activity change, negative = inhibition, most hits filed as inhibitors. 380,000 tested, 0.043% active; also: % is scaled to controls: 0 for no effect and ±100 for the full control effect; nearly all actives have a fitted effect of over 60% in size
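Recombinant glycosomal PGK reaction used 1,3-bisphosphoglycerate generated in-well by GAPDH (100nM final) in 100mM TEA pH 7.6, 5mM MgCl2, 0.01% Tween-20. After 60 minutes at room temperature, ATP was read by Kinase-Glo Plus luminescence end-point.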
GLP-1R inv ag = inverse agonists of human GLP-1 receptor; AID 624417; 410,000 tested, 1.6% active; HEK293 GLP-1R CRE-luciferase, luminescence, 24 h; GLP-1R form is constitutively active; P43220; Potency, µM (series often up to 38.3 µM), for the others: top-dose activity change, negative = inhibition, actives largely listed as inhibitors; also: % is scaled to controls: 0 for no effect and ±100 for the full control effect; nearly all actives have a fitted effect of over 55% in size
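Luminescence readout: a drop in cAMP-driven luciferase signal flags inverse agonism at a constitutively active GLP-1R stably expressed in HEK293. Compound exposure lasted 24 hr at 37 deg C, 5% CO2.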
* = called active by the depositor; i = inactive; ? = inconclusive; / = no result shown; [ ] = remark or other dose. A selection: hits, their analogues and other compounds. The true share with any hit is near 1.8%. Unless noted, calls follow the shape of the dose curve; as a rule, active = well fitted curve in the direction sought with a large enough effect; inconclusive = small, poorly fitted or top-dose-only effect, or another doubt; inactive = no such curve, though single readings can be large; an effect the other way counts as inactive or inconclusive. Potency is read from the fitted curve at half-maximal effect.

SMILES	GLP1R cytotox	GLP1R ag	Tb PFK inh	Pin1 inhibitor	PGK inhibitor	GLP-1R inv ag
C[C@H](CO)N1C[C@H](C)[C@H](CN(C)S(=O)(=O)c2cccc(F)c2)OCc2ccccc2-c2c(n(C)c3ccccc23)C1=O	-28%	8%	/	/	2%	11µM*
O=C(Cn1c(-c2cccs2)cc2ccccc21)NCCCN1CCN(c2ccc(F)cc2)CC1	1%	/	/	7%	6%	?
O=C(NCCn1cc(SCc2ccc(C(F)(F)F)cc2)c2ccccc21)c1cccs1	-8%	-5%	/	14%	i	11µM*
COc1ccc(Cl)cc1NC(=O)CN(C(=O)c1ccco1)C1CCCCC1	4%	-3%	3%	0%	-9%	10µM*
COc1ccc(-c2nc3ccccc3o2)cc1NC(=O)c1ccc(N2CCC(C)CC2)c([N+](=O)[O-])c1	-10%	/	/	-24%	-2%	13%
O=P(O)(O)OC(CO)CO	/	-6%	/	/	/	/
COc1ccc(SC[C@H](Cc2ccccc2)N2CC[C@@H](C)CCC2=O)cc1	21%	11%	6%	-23%	-3%	?
CC1CCCC2(C1)NC(=S)N(c1ccccc1)N2 (stereo not given)	-31%	3%	?	-8%	0%	5µM*
CCC(C)NC(=O)CSc1nc2cc3c(cc2c(=O)n1CCCCCC(=O)NCc1ccc2c(c1)OCO2)OCO3 (stereo not given)	7%	/	/	5%	8%	13%
CC(C)(C)Cc1c(-c2ccc(Cl)cc2)nc2ccc(Br)cn12	?	-3%	/	/	-2%	10µM*
CCc1cccc(NC(=O)c2ccc3c(c2)N(Cc2cccc(Cl)c2)C(=O)c2ccccc2S3=O)c1 (stereo not given)	10%	/	/	21%	5%	9%
Cc1cc2c(s1)c1cnn(Cc3c(F)cccc3F)c(=O)c1n2C	/	/	/	13%	/	/
Cc1ccc(NC(=O)CN2C(=O)c3cccnc3Sc3ccccc32)cc1C	1%	/	/	4%	-9%	4%
CCCCCCCCN1C(=O)[C@H](CC(=O)NCc2cccs2)C[C@@]2(C(=O)OC)CC(C)(C)CC=C12	-6%	/	/	/	/	8.9µM*
Nc1sc(Cc2ccccc2)cc1C(=O)c1c(-c2ccccc2)[nH]c2ccccc12	?	/	/	/	/	5.6µM*
Cc1ccccc1Cn1c(CN2CCC(C(=O)NCc3ccc(Cl)cc3)CC2)cc2ccccc21	6%	/	/	32%	-6%	?
CC(C)(C)OC(=O)N1CCC(c2c(C(=O)Nc3ccc4c(c3)OCCO4)cnn2-c2ccc(F)cc2F)CC1	-10%	/	/	11%	3%	?
CCCOC(=O)c1ccc(Oc2c(-c3ccc(OC)cc3O)n[nH]c2C)cc1	?	-23%	1%	2%	7%	8.9µM*
COCOCCn1cc(CN2CCS(=O)(=O)N(Cc3ccc(-c4ccc(Cl)c(Cl)c4)cc3)C(C)C2=O)nn1 (stereo not given)	-26%	0%	/	/	-7%	11µM*
COc1cc(Br)c(C2CC(=O)Nc3cc4c(cc32)OCCO4)cc1OC (stereo not given)	-13%	1%	/	2%	-8%	-27%
CC(C)Cn1cc(C(=O)N2CCN(c3cccc(Cl)c3)CC2)c2c3ccccc3n(C)c2c1=O	-17%	/	/	2%	i	10µM*
Cc1ccc(N2C(=O)NC(NC(=O)C3CC3)(C(F)(F)F)C2=O)cc1 (stereo not given)	-5%	-2%	-4%	-1%	5%	-12%
CCC(Sc1nnc2c3ccccc3n(C)c2n1)C(=O)Nc1nnc(C(C)C)s1 (stereo not given)	4%	/	/	1%	i	16%
COCCNC(=S)N/N=C(\C)c1ccc(Cl)c(Cl)c1Cl	3.5µM*	21%	-16%	-3%	-1%	?
COc1ccc(-c2noc(CC(=O)N(C)c3cccc(C)c3)n2)cc1	0%	/	/	-8%	i	?
SMILES	GLP1R cytotox	GLP1R ag	Tb PFK inh	Pin1 inhibitor	PGK inhibitor	GLP-1R inv ag
COc1ccccc1C(=O)Nc1nnc(SCc2cc(=O)c3cc(Cl)ccc3[nH]2)s1	0%	/	/	24%	0%	6%
OCC1(Cc2ccccc2Cl)CCN(C/C=C/c2ccccc2)CC1	-22%	6%	-6%	1%	-5%	10µM*
COc1cc(SC)ccc1C(=O)Nc1ncc(C)s1	-14%	-16%	-10%	-7%	-6%	10µM*
CC(C)(C)OC(=O)Cc1nnc(CNC(=O)c2ccccc2)s1	/	/	/	0%	/	/
CCCC[C@]12Cc3cc(C#N)ccc3C(O1)c1c(c3cc(F)ccc3oc1=O)O2	/	/	1%[11.5 µM]	/	/	/
N#CC(c1ccc(F)cc1)c1ccc(C(=O)c2ccc(F)cc2)cc1 (stereo not given)	20%	11%	5%	6%	0%	?
O=C(NCc1ccccc1CN1CCCC1)c1ccc(S(=O)(=O)Nc2ccccc2)cc1	-29%	0%	/	/	0%	13µM*
CCN(CC)CCCNC(=O)c1ccc(S(=O)(=O)Nc2ccc(C)c(C)c2)cc1	14%	8%	-2%	2%	-9%	7.9µM*
O=C(O)c1cc(F)c(S(=O)(=O)N2CCN(S(=O)(=O)c3ccc4c(c3)OCCO4)CC2)cc1F	/	/	/	1%	/	/
Brc1ccc2c(c1)C(C1=NCCN1)c1ccccc1CS2 (stereo not given)	-6%	-3%	-2%	-6%	-3%	1.4µM*
CCN1CCN(c2cc(-c3ccccc3)nc3cc(-c4cccc(F)c4)nn23)CC1	?	-51%	3%	8%	i	2.5µM*
FC(F)(F)COc1cc(-c2nnc(SCc3ccccc3)n2Cc2ccco2)cc(OCC(F)(F)F)n1	5%	13%	-5%	-3%	-8%	10µM*
O=C(Oc1cccc(/C=N/Nc2nc(Nc3ccccc3)nc(N3CCOCC3)n2)c1)c1ccco1	28%	-4%	-2%	3%	-1%	1.8µM*
Cc1ccc(Cl)cc1N1CCN(S(=O)(=O)c2ccc3c(c2)OCCO3)CC1	11%	0%	7%[0.46 µM]	7%	7%	10µM*
Cc1ccc(S(=O)(=O)NC(C)(C)CN2CCC(Cc3ccccc3)CC2)cc1	-30%	3%	1%	-6%	-2%	2.5µM*
Fc1ccc(CSc2nc3ccccc3[nH]2)c2ccccc12	-9%	0%	3%	-2%	i	10µM*
COc1ccccc1NC(c1ccc(Cl)cc1)c1nnc(-c2cccc(F)c2)o1 (stereo not given)	6%	/	/	7%	1%	?
Cc1ccc(Cn2ccc(NC(=O)c3cc(-c4ccc(Cl)c(Cl)c4)on3)n2)cc1	8%	/	/	-9%	i	1%
